# From the supplement of paper PMC6555819
# Tested on: VDR:RXRa (NR concentration 270 nM, RXRa partner concentration 90 nM)
# Assay: PBM binding z-score (relative to random genomic background probes); higher = stronger binding; sequences stand for … in GC…GCGATTGACAGCGTAGAATGAAGG
# Procedure: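 Protein-binding microarray (Agilent 4x180K custom design, double-stranded 60-nt probes: 5' GC cap, 34-nt variable region, 24-nt constant primer region; full probe sequence given). Purified or IVT nuclear receptor:RXRα heterodimers (3:1 NR:RXRα, mostly 270:90 nM) or homodimers were incubated for 1 h in PBS with 2% milk and no ligand, then detected with Alexa488 antibodies. Fluorescence from o1-orientation probes (~5 replicates averaged) was converted to z-scores against 500 random hg19 background probes. Variable regions are seed direct-repeat (DR0–DR5) sites, all their single-nucleotide variants and half-site ablations.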
row,Sequence,PBM binding z-score
1,TCGAATAGGTTACGGGGGCATTCAGGGATGAAGA,4.6
2,CCGACGGGGGCAAGGTTACCATAACGCACAGCCA,3.01
3,ATATGTATGTTAGGGTCATTCAGAAAGTAGGGAA,4.38
4,ATCGAAAGGTCGAAGGAGAGTATACCCACCCGAA,2.23
5,CTATGTAGGATAAGGGGGTCATTCAGTTTGAAAG,6.5
6,GCTTACGGGTCAAAGGTTATGGCATGAATAGAAT,5.58
7,CTATGTAGGTTAAGGGGGTCAGTCAGTTTGAAAG,6.49
8,CGAACTAGCTCAAAGGACAGTGAAAGGCGACGTA,-0.564
9,CAAACTAGGTCACAGAGGTCAAACTCCGTGCGTA,8.03
10,GCTGCTAGGTCAGGTTGGTCAACTAACGGGTACG,0.9
11,ACTTACGGGTCAACGAAGTTATAGCACGCGTATA,4.19
12,CCTACTGGGCCGAGGTCATTGATCAGTCAAAGCA,4.12
13,CCGAGTAGGTTACGAGGGGGCAGTCAGTGCGAAT,3.95
14,CCATGTAGGTTAAGGGGGTCATTCAGTTTGAAAG,7.41
15,CCTTCTGGGCCATTCAGAGGTCATTGATCATATG,4.01
16,TAGCCTAGGTCATGGGCCTGTATACCACGCGAAC,1.98
17,TCGAGTAAGTTACGGGGGCATTCAGGGATGAAGA,3.01
18,CGAACTCGGTCAAAGGACAGTGAAAGGCGACGTA,0.208
19,TGTCAAAGTTCTAAGGTAACGTAAGTATCCACAC,0.479
20,ATATGTAGGTTAGGGTCATTCAAAAAGTAGGGAA,4.58

row,Sequence,PBM binding z-score
1,CCTTGCGGGTCACTGACAGGTTATAGCATTTGGA,3.13
2,CCTACTGGGCCATTCAGAGGTCATCGATCATATG,4.05
3,TGAATGACGTTAAAGATCAGGGAACGTGGCGTCG,-0.237
4,CTCGAAAGGTCGTCCTCAGGTGAGTATACCAAAC,3.41
5,ATCGAATGGTCGAAGGTGAGTATACCCACCCGAA,-0.0843
6,CCTAGTTGGTCAGGGGGTCACACACCGGATATGA,4.94
7,CCGAGTTGGTTACGAGGGGGCATTCAGTGCGAAT,4.32
8,TCGAGTAGGTTACGGGGGCAGTCAGGGATGAAGA,2.8
9,TAGCCTAGGTCATTCAGGCGCCAGTATAGAAAGC,2.53
10,TCGAGTAGGTTTCGGGGGCATTCAGGGATGAAGA,2.7
11,CAAACTAGGTCACCGTAAGGTCAAAGTCCGCATG,6.28
12,TCATATAGGTAAAAGGTCAAAGTCGGTGTGGTAA,5.3
13,TCTAGTTGGTCAAAGGCCACACACTCGAAATGCG,1.04
14,CGAACTAAGTCACCAGGACAGTGAAGAGGTTGGA,-0.118
15,CTTAGTTGGTCAAGGTCACACACGCTATAGGTAC,4.52
16,TGAATGAGGTTAAAGGTCAGGGAACGTGGCGTCG,5.85
17,CGAACTAGGTCATCAGGACAGTGAAGAGGTTGGA,1.89
18,AGATGTAGGTTAGGGTCATTCAGAAAGTAGGGAA,4.32
19,CCTAGCAGACCAATCTGGGTCACTCAAGGCTTGA,0.199
20,CCTTACGGGTCGCTGACAGGTTATAGCATTTGGA,0.961
